From PubChem
Rows were chosen to be rich in hits. Some 1.8% of all compounds tested hit in one or more screens of this group.
p-CIP stab down: compounds decreasing mouse p/CIP protein stability. AID 1984. 0.01% of 290,000 active. decrease of EGFP signal, % at 10 µM. Q05BA5. F442A p/CIP-EGFP cells, EGFP fluorescence, 16 h;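 active = EGFP signal decrease of at least 30% at 10 µM or well 3 SD below plate mean, unless failing retest; inactive = the rest, including hits failing retest or dose response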
PHOSPHO1 inh: PHOSPHO1 (human) inhibition; recombinant PHOSPHO1, absorbance phosphatase assay; inhibition, % at 13.3 µM; 1.1% of 290,000 active; AID 1565; in the data active = inhibition above about 60%
Target sequence (Q8TCT1 whole entry, looked up): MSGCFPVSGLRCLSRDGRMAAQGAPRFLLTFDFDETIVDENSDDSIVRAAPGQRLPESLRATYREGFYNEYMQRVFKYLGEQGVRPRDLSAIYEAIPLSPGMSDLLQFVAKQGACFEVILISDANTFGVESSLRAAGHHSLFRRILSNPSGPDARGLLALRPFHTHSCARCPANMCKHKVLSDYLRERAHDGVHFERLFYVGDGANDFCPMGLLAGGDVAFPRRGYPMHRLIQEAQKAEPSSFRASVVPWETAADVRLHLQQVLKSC
NadD inh: inhibitors of Staphylococcus aureus NadD; purified NadD enzyme, colorimetric absorbance read-out; inhibition, % at 20 µM; 0.78% of 360,000 active; AID 602399; in the data active = inhibition above about 26%
SUMO HTRF inh: blocks human SUMOylation mediated by UBC9. HTRF SUMOylation assay, SAE1/SAE2 + UBC9, in vitro. inhibition, % at 35 µM. 0.36% of 290,000 active; in the data active = inhibition above about 50%, passing the limit was not always enough; inconclusive = no clear call, values can overlap the other calls
Target sequence (P63279 whole entry, looked up): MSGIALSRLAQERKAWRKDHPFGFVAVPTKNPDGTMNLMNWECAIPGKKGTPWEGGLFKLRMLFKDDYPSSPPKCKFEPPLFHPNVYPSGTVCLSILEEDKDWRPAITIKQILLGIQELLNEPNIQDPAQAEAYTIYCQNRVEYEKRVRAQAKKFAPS
* marks the source's active call; other numbers are inactive results; ? = inconclusive; / = not tested or not shown.

SMILES	p-CIP stab down	PHOSPHO1 inh	NadD inh	SUMO HTRF inh
Cc1cc(/C=C2\SC(=Nc3ccc(F)cc3)NC2=O)c(C)n1-c1ccc(S(N)(=O)=O)cc1	1	-18	65*	5
CC1(C(=O)NS(=O)(=O)c2ccccc2Cl)CCN1C(=O)Cc1ccc(Cl)cc1Cl (centres undefined)	/	/	-7	/
O=C1COc2ccc(C(=O)COC(=O)c3ccc(F)cc3Cl)cc2N1	/	/	-2	/
Cc1cccc(-n2nnnc2SCC(=O)c2cc(C)n(CC3CCCO3)c2C)c1 (centres undefined)	1	93*	-5	19
CCCCC(=O)Oc1c(S(=O)(=O)c2ccc(C)cc2)c(C)nn1C(C)(C)C	0	-1	-8	-10
COc1ccc(OC)c(-c2csc(NC(=O)COC(=O)c3ccc(NC(=O)CC#N)cc3)n2)c1	/	/	48*	/
O=C(c1ccc(Br)cc1)N1CCN(c2ccccn2)CC1	/	/	4	/
CCOC(=O)C1=C(Cc2ccc(OC)cc2)C(=O)c2ccccc2C1=O	-64	71*	-9	9
Cn1c(-c2ccc(-c3ccccc3)cc2)c[nH]c1=S	-4	95*	15	35
CC(=O)Nc1cccc(NC(=O)CSc2ncc(-c3ccc(Cl)cc3)n2Cc2ccco2)c1	-15	-21	3	-1
CC1=C(C(=O)Nc2ccccc2)C(c2ccco2)C(C#N)=C(SCc2ccccc2)N1 (centres undefined)	-23	-8	/	11
COCCN1C(=O)COc2ccccc2C1C(=O)NC(C)(C)C (centres undefined)	/	/	5	/
COC(=O)C1=C(C(=O)OC)SC2(S1)C(C(=O)OC)=C(C(=O)OC)SC1=C2c2cc(C)ccc2NC1(C)C	-14	98*	25	-13
CNC(=O)c1cc(OCC(F)(F)F)ccc1OCC(F)(F)F	-1	61*	-7	12
CCCCCCS(=O)[C@H]1CS(=O)(=O)C[C@@H]1S(=O)CCCCCC (some centres undefined)	-9	96*	2	5
CCCCOc1ccc(N(CC(=O)NC2CCCCC2)C(=O)CCC(=O)Nc2ccccn2)cc1	-2	-14	1	6
O=C(COc1ncnc2ccccc12)NC1CCCCC1	/	/	-4	/
Cc1cnc(NC(=O)c2ccc(-c3nc4ccccc4s3)o2)s1	13	105*	5	30
COc1ccc2cc(C(c3nnnn3Cc3ccccc3)N3CCCCCC3)c(=O)[nH]c2c1 (centres undefined)	-3	94*	4	14
COc1ccccc1NC(=O)CCNC(=O)C1CCN(S(=O)(=O)c2ccccc2)CC1	/	/	-3	/
O=C(CSc1cccc[n+]1[O-])c1cc2ccccc2o1	-8	79*	-3	-5
O=C(COc1ccc(/C=N/NC(=O)c2ccncc2)cc1)Nc1cccc([N+](=O)[O-])c1	-16	32	2	6
O=c1[nH]c(-c2ccncc2)nc2ccccc12	-3	98*	-1	5
C#CCOCCOCCOCCNc1nc(N2CCN(C(=O)C(Cc3cc4ccccc4[nH]3)n3cc(C(N)C(C)CC)nn3)CC2)nc(N2CCN(C(=O)C(Cc3cc4ccccc4[nH]3)n3cc(C(N)C(C)CC)nn3)CC2)n1 (centres undefined)	-8	9	42*	6
O=C(Cc1cccs1)NNC(=O)C12CC3CC(CC(C3)C1)C2	11	61*	-2	4
SMILES	p-CIP stab down	PHOSPHO1 inh	NadD inh	SUMO HTRF inh
C[C@H]1CN([C@@H](C)CO)C(=O)CCCn2cc(nn2)CO[C@@H]1CN(C)C(=O)Cc1ccccc1	/	/	-3	/
CCOc1ccc(NC(=S)/C(=C(\[O-])c2ccc(C)c([N+](=O)[O-])c2)[n+]2ccccc2)cc1	-13	93*	11	16
CCCC(=O)OCCNc1cc(SCCC(=O)OC)c2nonc2c1[N+](=O)[O-]	-7	-44	0	74*
O=C(CSc1nnc(-c2cccnc2)n1Cc1ccco1)c1ccc(Br)cc1	-10	26	4	4
Nc1ccc2nc3c(=O)n(C4CCCCC4)c(=O)[nH]c3nc2c1	-169	-168	5	61*
CN(C)c1ccc(C(=S)N2CCCCC2)cc1Br	0	-1	1	3
Nc1nonc1-n1nnc(C(=O)N/N=C/c2cc(Br)ccc2O)c1CNc1ccccc1	-1	28	53*	-29
C[C@H](CO)N1C[C@H](C)[C@@H](CN(C)C(=O)Nc2ccc3c(c2)OCO3)Oc2c(NC(=O)c3ccncc3)cccc2C1=O	/	/	-3	/
O=S(=O)(Nc1cc(Sc2cccc3cccnc23)c(O)c2ccccc12)c1ccc(F)cc1	1	7	/	67*
c1cc(C2OCCO2)cs1	/	/	-3	/
O=C(Nc1ccc(S(=O)(=O)Nc2nccs2)cc1)c1cc(-c2ccccn2)nc2ccccc12	2	22	23	22
Clc1ccccc1-c1cnc2sc(NCc3ccc4c(c3)OCO4)nn12	/	/	16	/
CCCC(=O)N1CCC1(C)C(=O)NS(=O)(=O)c1ccc(C)cc1 (centres undefined)	/	/	-3	/
O=c1[nH]c(-c2cccnc2)nc2ccccc12	-6	21	-4	13
CCOC(=O)CSc1n[nH]c(NC(=O)c2cccc(C)c2)n1	2	60*	-2	24
N#CC1=C(N)SC(N)=C(C#N)C1c1ccnc2ccccc12	-1	76*	2	26
C[C@@H]1COc2cccc(N3CCC[C@H]3CO)c2S(=O)(=O)N1	/	/	-3	/
O=C(CSc1nccn1-c1ccc(Cl)cc1)NCc1ccc2c(c1)OCO2	-16	68*	-2	-3
CCN(CC)c1ccc(NC(=O)/C=C\c2ccccc2Cl)cc1	1	69*	-3	-16
COCCn1c(SCC(=O)Nc2nnc(C)s2)nnc1-c1c[nH]c2ccccc12	-3	13	4	6
CC(C)(C)n1nc2c(c1NC(=O)Cc1cccc3ccccc13)CS(=O)C2 (centres undefined)	-16	63*	7	6
COc1ccc(-c2cccc([C@H]3[C@@H]4C=CC[C@@H](C)[C@@H]4C(=O)N3Cc3ccccc3)c2)cc1	/	/	-2	/
O=C(O)c1ccc(-n2c(-c3ccc(Br)cc3)n[nH]c2=S)cc1	-16	103*	-2	-5
Cc1cc(C)n(CCNC(=O)[C@H]2O[C@@H](n3cnc4c(N)ncnc43)[C@H](O)[C@@H]2O)n1	/	/	1	/
Cc1ccc(NC(=O)/C(=C\c2ccc([N+](=O)[O-])cc2)NC(=O)c2ccccc2)cc1	-10	11	1	21
N#Cc1c(NCCCO)nc(-c2ccco2)c2c1CCCC2	9	13	1	3
Cc1ccc(NC2=Nc3ccccc3N3C2=Nc2c(c(C)nn2-c2ccccc2)C3c2ccc(O)c(O)c2)cc1 (centres undefined)	-18	29	61*	16
COc1ccc(N=C(C)C2=C(O)CSC2=O)cc1	-1	89*	3	-9
CCc1nc2c(OCC3COc4ccccc4O3)cccn2c1N(C)C(=O)c1ccc(OC)cc1 (centres undefined)	/	/	13	/
O=c1ccn([C@@H]2O[C@H](CNCc3cccn3-c3ccncc3)[C@@H](O)[C@H]2O)c(=O)[nH]1	/	/	-1	/
